Read-out in experiment [1]: Macrophage colony-stimulating factor (MCSF), CSF1 (gene 1435)
The experiment in a line: BSK_hDFCGF_MCSF: BioMAP Diversity Plus: hDFCGF Assay for Macrophage colony-stimulating factor (MCSF) Biomarker Activity (AID 2283060). The following applies: primary human foreskin fibroblasts; actives raise or lower the signal. The method, boiled down:
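Human foreskin primary fibroblasts were treated with test chemical for 24 h, and M-CSF was then measured by ELISA. Data were fitted bidirectionally against DMSO as the negative control and activity baseline.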

The nature of experiment [2]: BSK_hDFCGF_SRB: Viability Assessment in the BioMAP Diversity Plus: hDFCGF Assay (AID 2283061).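 Note: cells exposed to compound for 24 h before the read.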 The note with it: primary human foreskin fibroblasts. In a few lines: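 Human foreskin primary fibroblasts were treated with compound and assessed 24 h after dosing. Total protein was measured by sulforhodamine B staining (0.1% SRB after 10% TCA fixation, 560 nm read) as a cytotoxicity marker, with bidirectional fitting against DMSO baseline.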

Read-out in experiment [3]: TIMP metallopeptidase inhibitor 1 (TIMP1), TIMP1 (gene 7076)
The experiment can be described thus: BSK_hDFCGF_TIMP1: BioMAP Diversity Plus: hDFCGF Assay for TIMP metallopeptidase inhibitor 1 (TIMP1) Biomarker Activity (AID 2283062). The following applies: primary human foreskin fibroblasts; actives raise or lower the signal. The method, boiled down:
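Primary human foreskin fibroblasts in the hDFCGF system were dosed with compound for 24 h, then TIMP-1 was measured by ELISA. Activity was fitted bidirectionally relative to DMSO control; parallel SRB staining assessed cytotoxicity.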

Read-out in experiment [4]: Monokine induced gamma interferon (MIG), CXCL9 (gene 4283)
The experiment in a line: BSK_hDFCGF_MIG: BioMAP Diversity Plus: hDFCGF Assay for Monokine induced gamma interferon (MIG) Biomarker Activity (AID 2283063). The note with it: primary human foreskin fibroblasts; actives raise or lower the signal. The method, boiled down: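 ELISA read-out of MIG from primary human dermal fibroblasts 24 h post-dosing. Gain or loss of signal fitted bidirectionally, DMSO as baseline.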

Read-out in experiment [5]: Matrix Metallopeptidase 1 (MMP1), MMP1 (gene 4312)
The experiment can be described thus: BSK_hDFCGF_MMP1: BioMAP Diversity Plus: hDFCGF Assay for Matrix Metallopeptidase 1 (MMP1) Biomarker Activity (AID 2283064). The note with it: primary human foreskin fibroblasts; actives raise or lower the signal. The method, boiled down: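 hDFCGF primary fibroblasts (human foreskin); chemical added; 24 h; MMP1 by ELISA; bidirectional fit vs DMSO.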

Read-out in experiment [6]: Vascular cell adhesion molecule 1 (VCAM1), VCAM1 (gene 7412)
The experiment can be described thus: BSK_hDFCGF_VCAM1: BioMAP Diversity Plus: hDFCGF Assay for Vascular cell adhesion molecule 1 (VCAM1) Biomarker Activity (AID 2283065).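 For AC50: VCAM-1 protein level quantified by ELISA after 24 h chemical exposure.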 The following applies: primary human foreskin fibroblasts; actives raise or lower the signal. The method, boiled down:
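Primary human foreskin fibroblasts (hDFCGF system) were dosed with chemical and VCAM-1 was measured by ELISA 24 h later. Bidirectional curve fitting used DMSO as negative control and activity baseline.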

Read-out in experiment [7]: Plasminogen activator inhibitor-1 (PAI1), SERPINE1 (gene 5054)
The experiment in a line: BSK_hDFCGF_PAI1: BioMAP Diversity Plus: hDFCGF Assay for Plasminogen activator inhibitor-1 (PAI1) Biomarker Activity (AID 2283066). The following applies: primary human foreskin fibroblasts; actives raise or lower the signal. The method, boiled down: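 Human foreskin fibroblast primary cells, 24 h chemical exposure; PAI-1 measured by ELISA. Bidirectional fitting relative to DMSO; parallel cultures stained with SRB for total protein to flag overt cytotoxicity.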

Read-out in experiment [8]: Intercellular Adhesion Molecule 1 (ICAM1), ICAM1 (gene 3383)
The experiment in a line: BSK_KF3CT_ICAM1: BioMAP Diversity Plus: KF3CT Assay for Intercellular Adhesion Molecule 1 (ICAM1) Biomarker Activity (AID 2283067). The note with it: primary human keratinocytes with fibroblasts; actives raise or lower the signal. In a few lines: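 Human keratinocyte plus foreskin fibroblast primary co-culture was exposed to chemical for 24 h. ICAM-1 was then quantified by ELISA, and the data were fit bidirectionally against DMSO as the negative control and baseline.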

Read-out in experiment [9]: Interferon-gamma inducible Protein 10 (IP10), CXCL10 (gene 3627)
The experiment can be described thus: BSK_KF3CT_IP10: BioMAP Diversity Plus: KF3CT Assay for Interferon-gamma inducible Protein 10 (IP10) Biomarker Activity (AID 2283068). The following applies: primary human keratinocytes with fibroblasts; actives raise or lower the signal. The method, boiled down: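 KF3CT co-culture (keratinocytes + foreskin fibroblasts), 24 h compound, IP-10 by ELISA; bidirectional fit vs DMSO baseline.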

Experiment [10] can be described thus: BSK_KF3CT_SRB: Viability Assessment in the BioMAP Diversity Plus: KF3CT Assay (AID 2283069).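 Note: fitted for both signal gain and loss against DMSO baseline.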 The note with it: primary human keratinocytes with fibroblasts. In a few lines: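 Keratinocytes co-cultured with foreskin fibroblasts (human primary); chemical added, 24 h; fix 10% TCA, stain 0.1% SRB, A560. Bidirectional fit vs DMSO.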

Where “and” joins values, the source holds several entries; their conditions need not be identical. Identical values can stand only once. Some structures have more than one record in an assay (separate samples or runs), and their calls can disagree. Calls of active or inactive are those of the source. Rule for the calls: active = hit-call score of the fitted dose curve at least 0.9, where 1 is the maximum; inactive = score below 0.9.

For the compound `CCCCN(CCCC)N=O`, the outcome in experiment [1], in [2], in experiment [3], in [4], in experiment [5] and in experiment [6] was inactive. For the same compound, the outcome in experiment [7], in [8], in [9] and in experiment [10] was inactive.
Take `CCOS(=O)(=O)OCC`: the outcome in experiment [1], in experiment [2], in experiment [3], in experiment [4], in experiment [5] and in experiment [6] was inactive. In addition, the outcome in experiment [7], in experiment [8] and in [9] was inactive.
Turning to `C=CC(=O)OCC(F)(F)C(F)F`, the AC50 is 22.8 µM (active) and 23 µM (active) in experiment [1]; 30 µM (active) and 31.7 µM (active) in experiment [3]; 36.7 µM (active) and 38.4 µM (active) in experiment [4]; 4.6 µM (active) in experiment [5]; 20 µM (active) and 11.1 µM (active) in [6]. Also, the outcome in experiment [2], in experiment [5], in experiment [7], in [8] and in [9] was inactive.
With `O=C(O)C(F)(F)OC(F)(F)C(F)(F)OC(F)(F)C(=O)O`, the result in [1], in experiment [2], in [3], in experiment [4], in [5] and in experiment [6] was inactive. In addition, the result in experiment [7], in experiment [8] and in [9] was inactive.
For `O=P1(N(CCCl)CCCl)NCCCO1` (stereo not given), the outcome in experiment [1], in experiment [2], in experiment [3], in [4], in experiment [5] and in experiment [6] was inactive. Also, the result in experiment [7], in [8] and in experiment [9] was inactive.
With `ClC(Cl)(Cl)c1ccccc1`, the outcome in experiment [1], in [2], in experiment [3], in [4], in experiment [5] and in [6] was inactive. Besides, the outcome in experiment [7], in experiment [8] and in experiment [9] was inactive.
`Cc1ccc(O)cc1C`: the result in [1], in experiment [2], in experiment [3], in [4], in [5] and in experiment [6] was inactive. The result in experiment [7], in experiment [8] and in experiment [9] was inactive.
In the case of `CC(C)Nc1ccc(Nc2ccccc2)cc1`, the AC50 is 6.38 µM (active) in experiment [1]; 6.01 µM (active) in experiment [2]; 6.56 µM (active) in experiment [3]; 6.46 µM (active) in [4]; 11.4 µM (active) in experiment [5]; 2.21 µM (active) in experiment [6]. The AC50 is 7.9 µM (active) in experiment [7] and 32.7 µM (active) in experiment [9].
As for `Nc1ccc2ccccc2c1`, the result in experiment [1], in experiment [2], in experiment [3], in experiment [4], in experiment [5] and in [6] was inactive. Also, the result in [7], in [8], in [9] and in experiment [10] was inactive.
As for `O=P(OCC(Br)CBr)(OCC(Br)CBr)OCC(Br)CBr` (stereo not given), the outcome in experiment [1], in experiment [2], in [3], in [4], in experiment [5] and in experiment [6] was inactive. The result in experiment [7] was inactive. Further, the AC50 in experiment [9] is 26.2 µM (active).
In the case of `CC(C)(C)c1ccc(O)cc1`, the outcome in [1], in experiment [2], in experiment [3], in [4], in [5] and in experiment [6] was inactive. Besides, the outcome in experiment [7], in experiment [8], in experiment [9] and in experiment [10] was inactive.
On to `CCCCN(CCCC)SN(C)C(=O)Oc1cccc2c1OC(C)(C)C2`, for which the AC50 was 7.15 µM (active) in experiment [1]; 9.64 µM (active) in experiment [2]; 12.4 µM (active) in experiment [3]; 13.2 µM (active) in experiment [4]; 12.4 µM (active) in experiment [5]; 5.54 µM (active) in experiment [6]. Besides, in [7], the AC50 is 8.57 µM (active). Moreover, the result in experiment [8], in [9] and in experiment [10] was inactive.
`O=C(O)C(F)(F)OC(F)(F)C(F)(F)OC(F)(F)F`: the result in experiment [1], in experiment [2], in [3], in experiment [4], in experiment [5] and in experiment [6] was inactive. Moreover, the outcome in [7], in experiment [8], in experiment [9] and in experiment [10] was inactive.
For `Nc1ccc(Cl)cc1`, the outcome in experiment [1], in [2], in experiment [3], in experiment [4], in [5] and in [6] was inactive. Besides, the outcome in [7] and in experiment [9] was inactive.
On to `CC(Cl)(Cl)C(=O)O`, for which the result in [1], in [2], in experiment [3], in [4], in experiment [5] and in experiment [6] was inactive. Besides, the result in experiment [7], in experiment [8], in experiment [9] and in [10] was inactive.
For the compound `ClC1=C(Cl)C2(Cl)C3C(Cl)C(Cl)CC3C1(Cl)C2(Cl)Cl` (stereo not given), the concentration at half-maximal activity (AC50) was 5.82 µM (active) in [1]; 7.71 µM (active) in [2]; 8.69 µM (active) in experiment [3]; 9.26 µM (active) in experiment [4]; 10.1 µM (active) in experiment [5]; 5.47 µM (active) in [6]. The AC50 in experiment [7] is 10.3 µM (active); in experiment [8], 31.9 µM (active); in [9] it was 16.1 µM (active); in experiment [10], 28.2 µM (active).
Regarding `O=C(O)C(Cl)Cl`, the result in [1], in [2], in experiment [3], in experiment [4], in experiment [5] and in experiment [6] was inactive. The outcome in experiment [7], in experiment [8], in [9] and in [10] was inactive.
For `C=CC(=O)OCC(CC)(COC(=O)C=C)COC(=O)C=C`, the AC50 in [1] is 2.11 µM (active); in experiment [2], 1.32 µM (active); in experiment [3], 1.11 µM (active); in [4], 1.4 µM (active); in experiment [5], 3.85 µM (active); in experiment [6], 1.07 µM (active). For the same compound, the AC50 is 1.08 µM (active) in [7] and 3.17 µM (active) in [9].
Regarding `CCCCc1ccccc1`, the result in experiment [1], in [2], in experiment [3], in experiment [4], in experiment [5] and in experiment [6] was inactive. The outcome in [7], in experiment [8], in [9] and in [10] was inactive.
As to `OCC1CO1` (stereo not given), the outcome in experiment [1], in experiment [2], in experiment [3], in experiment [4], in experiment [5] and in experiment [6] was inactive. The result in experiment [7] and in experiment [9] was inactive.

The record behind these values is PubChem BioAssay (EPA / NIEHS).
